ROCK2 inh: inhibitors of human ROCK2 kinase, primary screen, biochemical, high-throughput, luminescence | Rho-associated protein kinase 2 (Homo sapiens), O75116 | inhibition, % at 6 µM | hit rate 0.35% among 60,000 | purified ROCK2, Kinase-Glo ATP depletion luminescence;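 active = inhibition above the screen-wide mean inhibition plus 3 SD, cut at about 18% in these data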;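 also: plate controls were DMSO wells for no effect and Y-27632 control wells after no-enzyme background subtraction for full effect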
PKA kinase inh: inhibitors of human PKA kinase activity, primary screen, biochemical, ATP-depletion luminescence, Kemptide substrate. inhibition, % at 6 µM. cAMP-dependent protein kinase catalytic subunit alpha (Homo sapiens), P17612. hit rate 0.1% among 65,000. PKA Kemptide phosphorylation, Kinase-Glo ATP luminescence;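 active = inhibition above the screen-wide mean inhibition plus 3 SD, cut at about 21% in these data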
hDAT+cocaine: changed hDAT dopamine uptake under cocaine IC80, either direction, primary screen, cocaine antagonist project, cell-based, LLC-PK1 hDAT, [14C]-dopamine uptake, MLSMR; LLC-PK1 hDAT cells, [14C]-dopamine uptake with cocaine IC80; actives deviate in either direction; B-score at 10 µM; hit rate 1.3% among 110,000; AID 449768, 2010;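 active = Z score or B-score, a plate-position-corrected score, falls beyond the plate's 99.7% confidence bounds, in either direction; inactive = both scores lie inside the 99.7% bounds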;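 also: scored against the spread of the other compound wells on the same plate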
JNK3 inh: JNK3 kinase activity inhibitors, primary screen, biochemical, human, purified enzyme; inhibition, % at 8 µM; HTS; hit rate 0.61% among 60,000; Mitogen-activated protein kinase 10 (Homo sapiens), P53779; AID 746, 2007; in the data active = inhibition above about 17%;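 also: 0% = DMSO and 100% = reference inhibitor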
Target sequence (P53779 whole entry, looked up): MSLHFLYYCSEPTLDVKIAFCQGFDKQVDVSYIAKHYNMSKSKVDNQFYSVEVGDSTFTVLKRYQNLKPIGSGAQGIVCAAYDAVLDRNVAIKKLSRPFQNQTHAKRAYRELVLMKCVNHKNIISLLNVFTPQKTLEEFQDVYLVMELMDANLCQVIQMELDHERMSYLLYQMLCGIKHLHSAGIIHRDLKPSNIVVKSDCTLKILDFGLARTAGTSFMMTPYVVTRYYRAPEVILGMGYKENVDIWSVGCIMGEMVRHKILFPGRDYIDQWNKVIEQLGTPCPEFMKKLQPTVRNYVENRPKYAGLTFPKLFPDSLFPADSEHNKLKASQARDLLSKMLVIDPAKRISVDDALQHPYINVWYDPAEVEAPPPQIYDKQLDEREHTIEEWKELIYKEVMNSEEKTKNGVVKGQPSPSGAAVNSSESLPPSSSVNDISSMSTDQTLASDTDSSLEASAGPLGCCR
D1 allo mod: D1 CRE-luciferase signal change, two-sided – cell-based, HEK293 D1, dopamine EC30, D1 allosteric modulator project, primary screen. hit rate 5.9% among 58,000. dopamine EC30 potentiation; actives deviate in either direction. B-score at 10 µM. D(1A) dopamine receptor (Homo sapiens), P21728;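 active = luminescence count or its row- and column-corrected plate score outside the 99.7% band of the plate's sample wells, on either side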
The depositor's hits bear a star; / = not tested or not shown; ! = not active in a repeat. This excerpt belongs to a sample that is enriched for hits.

SMILES	ROCK2 inh	PKA kinase inh	hDAT+cocaine	JNK3 inh	D1 allo mod
O=C(C1CC1)N1CCc2cc(Br)cc(S(=O)(=O)N3CCCCCC3)c21	/	4	6*	/	/
Cn1c(Cn2c(=O)sc3ccccc32)nnc1SCc1ccccc1	-7	6	-0.24	-2	-0.68
O=C(Nc1ccc(CN2CCOCC2)cc1)c1cc2ccccc2o1	-2	-5	1.3	1	-4.9*
CCOc1ccc(NC(=O)CN(Cc2ccccc2)S(C)(=O)=O)cc1	/	/	0.74	/	/
COc1ccc(C)cc1NC(=O)C1CCN(S(=O)(=O)c2cccc3cccnc23)CC1	1	7	0.39	-12	1.3
CSc1nnnn1-c1ccc(C(=O)OCC(=O)N2CCOCC2)cc1	-10	1	-0.5	-3	0.82
N#C/C(=C\C1CC=CCC1)c1nc2ccccc2[nH]1 (configuration not stated)	6	9	-1	-1	-1.2
CC(=O)O[C@H]1C[C@@H]2CC[C@@H]3[C@H](CC[C@@]4(C)[C@H]3C[C@H]([N+]3(C)CCCCC3)[C@@H]4OC(C)=O)[C@@]2(C)C[C@@H]1[N+]1(C)CCCCC1	8	0	/	5	17*
Cn1c(SCc2c(F)cccc2Cl)nnc1-c1cccs1	1	8	2.3*	2	0.19
C=C(C)Cn1c(CCCNC(=O)C(C)(C)C)nc2ccccc21	/	0	-9.3*	/	-0.34
Cc1cccc(C)c1OCC(O)Cn1c2ccccc2c2ccccc21 (configuration not stated)	/	/	-0.061	/	/
O=C(CCn1c(=S)[nH]c2cc3c(cc2c1=O)OCO3)NCCN1CCCC1	/	8	/	/	/
Cc1ccccc1[C@@H]1C(C#N)=C(N)S[C@H]1C(=O)c1ccccc1	/	/	-0.03	/	/
Cc1ccn2cc(C(=O)Nc3ccc4c(c3)OCCO4)nc2c1	0	-2	-0.34	2	-4.5*
CCOC(=O)c1sc(-c2ccc(Br)cc2)cc1N	/	/	0.096	/	/
O=C(O)C1CCCN1S(=O)(=O)c1ccc2[nH]c(=O)c(=O)[nH]c2c1 (configuration not stated)	-2	-4	-0.073	-3	0.23
CN(C)CCCNCC(=O)Nc1ccccc1N1CCOCC1	/	/	-7.7*	/	/
COc1cc(-c2nc3n(n2)C(c2cccc(OC)c2OC)C2=C(CCCC2=O)N3)cc(OC)c1OC (configuration not stated)	5	11	2.7*	1	-0.046
COCCN1Cc2cccc(C(=O)NCc3ccc4c(c3)OCO4)c2C1=O	-2	-3	/	23*	3.2
CCOCCCNC(=O)C1CCN(C(=O)Nc2ccc(Cl)cc2)CC1	6	11	-0.014	6	0.052
N#Cc1c(/N=C/c2ccco2)sc2c1CCCCC2	25*	6	-0.7	-6	-4.2*
O=C1C2C3CC(C(Br)C3Br)C2C(=O)N1c1ccccn1 (configuration not stated)	/	/	-7.9*	/	/
Cc1ccccc1OCC(O)Cn1c(=N)n(CCN2CCOCC2)c2ccccc21 (configuration not stated)	/	-2	0.48	/	-4.9*
NC(=O)c1oc2ccccc2c1NC(=O)c1nc2ccccc2s1	-1	6	-0.24	0	0.24
CC1CN(S(=O)(=O)c2cccc(-c3csc(-c4ccccc4)n3)c2)CC(C)O1 (configuration not stated)	/	/	2.4*	/	/
SMILES	ROCK2 inh	PKA kinase inh	hDAT+cocaine	JNK3 inh	D1 allo mod
O=C(NC1CCCCCCC1)c1ccc2c(c1)OCO2	-12	0	0.19	-7	-3.5*
CCCOC(=O)c1ccc(OCC(O)CN2C(=O)NC(C)(C)C2=O)cc1 (configuration not stated)	8	11	-0.03	0	/
Cc1ccc(C2CC(c3ccco3)n3ncnc3N2)cc1 (configuration not stated)	/	/	-0.073	/	/
Cc1ccc(C2/C(=C(\O)c3cnn(-c4ccccc4)c3C)C(=O)C(=O)N2CCN(C)C)o1 (configuration not stated)	10	4	-2.4*	3	-0.49
CCOC(=O)c1c(C)n(C)c2ccc(OCC(O)Cn3nc(C)c(Br)c3C)cc12 (configuration not stated)	5	8	-8.5*	5	0.093
NC(=O)c1ccccc1N/C=C/C(=O)c1ccccc1	-16	-6	0.29	-2	-2.5*
O=C(NCC1CCCO1)C1CC(c2ccc(Cl)c(Cl)c2)=NO1 (configuration not stated)	4	8	-0.15	2	0.46
Cc1nn2cc(-c3ccc(-c4ccccc4)cc3)nc2s1	4	3	0.98	0	-4*
Cc1ccc2[nH]c3c(c2c1)CCc1cn[nH]c1-3	8	0	/	43*	-0.89
Cc1nnc(SCCn2c(N3CCN(c4ccccc4)CC3)nc3c2c(=O)n(C)c(=O)n3C)s1	2	-7	/	-1	-0.2
O=C(Nc1ccc2c(c1)nc1n2CCSC1)c1ccccc1	-9	-6	-0.0092	-1	-3.7*
CSc1nc(N)nc(SCC(=O)C23CC4CC(CC(C4)C2)C3)c1C#N	4	-1	0.92	-7	/
COC(=O)c1nc2n(n1)C(c1ccc(OC)c(OC)c1OC)C1=C(CCCC1=O)N2 (configuration not stated)	9	8	0.041	2	-0.79
CN1C[C@@H]2C(c3ccc(Cl)nc3)C3(c4ccccc4)CC2(C3)[C@H]1c1ccccc1 (some centres not stated)	/	/	1.4	/	/
O=C(O)c1ccc2c(c1)[C@@H]1C=CC[C@@H]1[C@H](c1ccccn1)N2	3	9	-0.46	-9	-3.8*
CCCn1c(SCC(=O)N2c3ccccc3Sc3ccccc32)nc2c1c(=O)n(C)c(=O)n2C	4	6	1.2	-4	0.15
O=C(NC1CC1)c1ccc(-c2nc3ccccc3s2)s1	-7	1	0.017	-3	-6*
COc1ccc(S(=O)(=O)NCCOc2ccccc2)cc1OC	4	1	-0.23	8	/
COc1ccc(CCNC(=O)CSc2nnnn2-c2ccccc2)cc1	-4	-9	1.4	1	0.14
COc1ccccc1-n1c(N)c(C(=O)NCC2CCCO2)c2nc3ccccc3nc21 (configuration not stated)	0	-4	4.2*	6	/
CN(C)c1ccc(NC(=O)CN2CCC(N3CCCCC3)CC2)cc1	/	/	-0.42	/	/
O=C(Cn1c(C(=O)NCC2CCCO2)cc2sccc21)c1ccccc1 (configuration not stated)	10	5	0.15	0	0.3
COC(C[C@@H](O)C[C@@H](O)[C@@H](C)OCc1ccccc1)OC	/	/	0.41	/	/
C=CCc1c(C)nc(SC)nc1Nc1ccccc1	/	/	0.81	/	/
COC(=O)c1ccc2c(=O)n(CCCCCC(=O)N3CCN(c4ccccc4)CC3)c(=O)[nH]c2c1	4	9	-8.3*!	3	-0.69
SMILES	ROCK2 inh	PKA kinase inh	hDAT+cocaine	JNK3 inh	D1 allo mod
COc1ccccc1NC(=O)CN1CCN(CC(=O)Nc2ccc3c(c2)OCCO3)CC1	9	12	3.1*	16	0.059
O=C(c1ccccc1F)N1CCN(Cc2ccccc2F)CC1	/	/	0.19	/	/
CCCNC(=O)c1cccc(Cn2nc(C)c(Br)c2C)c1	10	0	0.57	5	-1.7*
O=C(Cn1cc2c(n1)CCCC2)NCCCN1CCN(c2ccccc2F)CC1	3	1	-1.2	1	-3.1*
COCCN(C(=O)CNC(=O)c1ccco1)C(C(=O)NC1CCCC1)c1cccs1 (configuration not stated)	/	/	-1.3	/	/
Oc1c(Cl)cc(Cl)cc1/C=N/c1nccs1	/	/	4.4*	/	/
NC(=O)CC(NC(=O)Cc1cccc2ccccc12)c1ccc(NC2CCCCCCC2)c([N+](=O)[O-])c1 (configuration not stated)	/	/	-0.73	/	/
COc1cccc(-c2cc(C(=O)Nc3cnn(Cc4ccc(F)cc4)c3)no2)c1	1	5	-1.7	7	-3*
Cc1cc(C(=O)OCC(=O)N2c3ccccc3CC2C)c(C)o1 (configuration not stated)	2	1	-0.024	4	-0.66
CN(Cc1ccccc1)S(=O)(=O)c1ccc(NS(=O)(=O)Cc2ccccc2)cc1	/	/	-0.29	/	/

Screens deposited in PubChem by several laboratories.
